Compound activity from PubChem.
Only some compounds are listed: those with a hit (about 6.6% of all), similar ones and a draw of the others.
Mdm2 MdmX PPI: human Mdm2/MdmX binding inhibition; SaOS-2 split-luciferase Mdm2/MdmX complementation, luminescence; 3% of 330,000 active; inhibition, % at 8 µM; O15151+Q00987;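 active = inhibition of at least 50% at 8 µM in the primary screen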
Target sequence (O15151 whole entry, looked up): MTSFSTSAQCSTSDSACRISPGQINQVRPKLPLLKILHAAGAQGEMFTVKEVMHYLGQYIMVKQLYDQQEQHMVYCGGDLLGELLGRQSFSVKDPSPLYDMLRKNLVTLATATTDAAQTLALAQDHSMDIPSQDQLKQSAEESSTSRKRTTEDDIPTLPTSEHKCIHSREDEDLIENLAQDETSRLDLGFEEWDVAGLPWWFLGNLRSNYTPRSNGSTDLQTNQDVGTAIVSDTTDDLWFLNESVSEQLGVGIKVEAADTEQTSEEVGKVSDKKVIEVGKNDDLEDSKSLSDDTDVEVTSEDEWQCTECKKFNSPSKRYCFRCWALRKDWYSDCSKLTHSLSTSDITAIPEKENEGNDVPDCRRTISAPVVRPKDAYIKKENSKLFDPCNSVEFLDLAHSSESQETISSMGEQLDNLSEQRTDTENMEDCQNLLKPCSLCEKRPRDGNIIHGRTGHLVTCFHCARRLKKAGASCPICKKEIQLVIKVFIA
Target sequence (Q00987 whole entry, looked up): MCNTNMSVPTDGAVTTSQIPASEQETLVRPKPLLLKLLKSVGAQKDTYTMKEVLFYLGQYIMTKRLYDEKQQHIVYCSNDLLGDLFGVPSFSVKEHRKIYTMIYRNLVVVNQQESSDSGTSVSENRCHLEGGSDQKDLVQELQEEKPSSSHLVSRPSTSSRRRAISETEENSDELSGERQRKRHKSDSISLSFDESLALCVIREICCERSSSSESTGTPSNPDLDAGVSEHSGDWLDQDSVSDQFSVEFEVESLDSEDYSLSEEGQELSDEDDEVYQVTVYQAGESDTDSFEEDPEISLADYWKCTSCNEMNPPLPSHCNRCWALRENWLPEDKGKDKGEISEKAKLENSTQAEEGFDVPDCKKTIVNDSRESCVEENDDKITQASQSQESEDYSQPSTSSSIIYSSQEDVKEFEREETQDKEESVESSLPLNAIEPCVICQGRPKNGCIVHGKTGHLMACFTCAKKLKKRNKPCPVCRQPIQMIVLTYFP
MPTP block: inhibitors of mitochondrial permeability transition pore | isolated mouse mitochondria, Ca2+ swelling absorbance, 30 min | inhibition, % at 10 µM | 1.4% of 360,000 active | AID 602449;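 active = inhibition of 50% or more, scaled per plate between neutral and stimulator controls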;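 also: 0% = DMSO wells given calcium and 100% = 1 mM EGTA wells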
CSC inhib: cancer stem cell inhibition; AID 2717; 1.1% of 300,000 active; cancer stem cell-like cells viability, luminescence; inhibition, % at 7.5 µM; in the data active = inhibition above about 75%; tested in HMLE shEcad cells
Beta cell apopt: beta cell apoptosis inhibition | AID 435005 | 0.8% of 300,000 active | protection from apoptosis, % (no concentration beside the values) | INS-1E cytokine-induced death, ATP luminescence, 48 h; percent of positive-control rescue, neutral wells zero;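 active = Every replicate reaches about 75%, or at least half do and their mean reaches it too, limit read from the data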;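 also: 0% = cytokine-treated negative control wells and 100% = positive control rescue; higher means more ATP so stronger rescue from cytokine killing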
Gli-Sufu block: blocks Gli-Sufu signaling in a luciferase reporter; inhibition, % at 5 µM; Sufu-KO-LIGHT fibroblasts, Gli luciferase reporter luminescence; 0.74% of 340,000 active;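 active = inhibition above about 55%, limit read from the data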;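 also: 0% = DMSO-treated cells and 100% = wells with medium but no cells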
GRIN3A LBD mod: NR3A (human) ligand-binding domain modulation. NR3A LBD differential scanning fluorimetry, Tm shift; 0% = protein alone, 100% = glycine-bound protein. Tm shift relative to glycine control, % at 25 µM. 2.5% of 340,000 active;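 active = melting temperature shift of at least 10% of the positive control shift, at one fixed dose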
Gli-Sufu confirm: Gli-SUFU antagonism confirmation, single concentration | AID 602428 | 40% of 2,500 active | Sufu-KO-LIGHT cells, Gli luciferase reporter, luminescence | shares compounds with Gli-Sufu block | inhibition, % at 5 µM;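 active = mean inhibition at 5 µM reaching about 45%, limit read from the data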;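 also: plate controls were DMSO-treated cells for no effect and wells lacking cells for full effect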
Gli cytotox: cytotoxic in Gli-SUFU antagonist counter-screen | 32% of 2,500 active | cytotoxicity, % at 5 µM | shares compounds with Gli-Sufu block | Sufu-KO-LIGHT cells cytotoxicity, ATP luminescence | AID 651994;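 active = mean cytotoxicity at 5 µM above about 25%, limit read from the data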;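 also: cells exposed to compound overnight for roughly 16 to 18 hours; plate controls were DMSO wells with cells for no effect and medium without cells for full effect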
Wnt3a counter: Wnt3a reporter inhibition counter-screen; shares compounds with Gli-Sufu block; Wnt-LIGHT cells, Wnt3a-driven luciferase reporter, luminescence; inhibition, % at 6.25 µM; 20% of 2,500 active;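 active = mean inhibition above about 25%, limit read from the data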
* = called active by the depositor.

Results for CC1CCC2C(C1)OS(=O)(=O)NC2(C)C (centres undefined) ?
Mdm2 MdmX PPI: -17; CSC inhib: -16; Beta cell apopt: -6

How did Cc1n[nH]c(=S)n1/N=C/c1ccc(OCc2ccc(Cl)cc2Cl)cc1 do in these assays?
Mdm2 MdmX PPI: -72; MPTP block: 3; CSC inhib: 14; Beta cell apopt: 19; Gli-Sufu block: -49; GRIN3A LBD mod: -5

What do the screens show for `Clc1ccc(-c2nnc(-c3ccccc3)c(N3CCSCC3)n2)cc1`?
Mdm2 MdmX PPI: 0; MPTP block: 1; CSC inhib: 1; Beta cell apopt: 3; Gli-Sufu block: 14; GRIN3A LBD mod: 4

How did COc1ccc([C@H]2CC(=O)C=C(c3ccc(Cl)c(C(F)(F)F)c3)C2)cc1 do in these assays?
Mdm2 MdmX PPI: -4; MPTP block: 0; CSC inhib: 39; Beta cell apopt: 2; Gli-Sufu block: -20; GRIN3A LBD mod: -19

What do the screens show for `CCOc1ccccc1NC(=O)CCn1ccnc1`?
Mdm2 MdmX PPI: -19; MPTP block: 0; CSC inhib: -4; Beta cell apopt: 3; Gli-Sufu block: 58*; GRIN3A LBD mod: -1; Gli-Sufu confirm: 15; Gli cytotox: 19; Wnt3a counter: -6

What do the screens show for `O=S(=O)(Nc1cccc(-c2nc3cccnc3s2)c1)c1ccc2c(c1)OCCO2`?
Mdm2 MdmX PPI: -2; MPTP block: 2; CSC inhib: 27; Beta cell apopt: 1; Gli-Sufu block: 1; GRIN3A LBD mod: 1

What do the screens show for `COc1cc(OC)cc(C(=O)OCC(=O)c2ccc(S(=O)(=O)N3CCCCC3)cc2)c1`?
Mdm2 MdmX PPI: 6; MPTP block: 1; Beta cell apopt: -4; Gli-Sufu block: 96*; GRIN3A LBD mod: 4; Gli-Sufu confirm: 13; Gli cytotox: 12; Wnt3a counter: -20

How did O=C(N[C@H]1C/C=C\C[C@@H](CC(=O)N(CCO)Cc2ccccc2)C(=O)N[C@H](Cc2c[nH]c3ccccc23)COC1=O)OCC1c2ccccc2-c2ccccc21 do in these assays?
Mdm2 MdmX PPI: 25; MPTP block: -2; CSC inhib: -13; Beta cell apopt: 1; Gli-Sufu block: 53; GRIN3A LBD mod: -5; Gli-Sufu confirm: 52*; Gli cytotox: 7; Wnt3a counter: -46

How did Cc1ccc(S(=O)(=O)N2[C@H](CC(=O)c3ccc(Cl)c(Cl)c3)OC[C@@H]2C)cc1 do in these assays?
MPTP block: 0

How did CCn1c(=NC(=O)CCS(=O)(=O)c2ccccc2)sc2cccc(OC)c21 do in these assays?
Mdm2 MdmX PPI: 43; MPTP block: 1; CSC inhib: -6; Beta cell apopt: 87*; Gli-Sufu block: 70*; GRIN3A LBD mod: 0; Gli-Sufu confirm: 71*; Gli cytotox: 28*; Wnt3a counter: 17

Results for O=C(NCCS(=O)(=O)N1CCC2(CC1)OCCO2)c1ccccc1 ?
Mdm2 MdmX PPI: -11; MPTP block: -1; CSC inhib: 1; Beta cell apopt: 3; Gli-Sufu block: -9; GRIN3A LBD mod: 1

What do the screens show for `CCCCCCCCCC(=O)N[C@@H]1c2cc(OC)c(OC)cc2C[C@H]1O`?
Mdm2 MdmX PPI: 11; MPTP block: 4; Gli-Sufu block: -2; GRIN3A LBD mod: 1

Results for Cc1ccc(CNC(=O)CCS(=O)(=O)Cc2ccc(C)cc2)cc1 ?
Mdm2 MdmX PPI: -15; MPTP block: 0; CSC inhib: 20; Beta cell apopt: -3; Gli-Sufu block: 51; GRIN3A LBD mod: 6; Gli-Sufu confirm: 24; Gli cytotox: 1; Wnt3a counter: 10

Results for CC(=O)NS(=O)(=O)c1ccc(NC(=O)/C=C/c2cn(-c3ccccc3)nc2-c2ccccc2)cc1 ?
Mdm2 MdmX PPI: 14; MPTP block: 10; CSC inhib: 1; Beta cell apopt: -1; Gli-Sufu block: 1; GRIN3A LBD mod: 7

What do the screens show for `CCN(CC)CCN1C(=O)c2oc3ccccc3c(=O)c2C1c1ccc(C)cc1` (centres undefined)?
Mdm2 MdmX PPI: 7; MPTP block: 1; CSC inhib: -7; Beta cell apopt: -6; Gli-Sufu block: 80*; GRIN3A LBD mod: 0; Gli-Sufu confirm: 22; Gli cytotox: -6; Wnt3a counter: -22

Results for Cc1ccc(OCC(=O)Nc2ccncc2)cc1C ?
MPTP block: 14

Results for N#CCC(=O)N/N=C/c1c2ccccc2cc2ccccc12 ?
Mdm2 MdmX PPI: -8; MPTP block: 2; CSC inhib: -6; Beta cell apopt: 10; Gli-Sufu block: -4; GRIN3A LBD mod: -1

Results for CCC(C)[C@H]1CN=C(N)N1CC1CCCCC1 (some centres undefined) ?
Mdm2 MdmX PPI: 6; CSC inhib: -15; Beta cell apopt: 39; Gli-Sufu block: 65*; GRIN3A LBD mod: 0; Gli-Sufu confirm: 68*; Gli cytotox: 26*; Wnt3a counter: 29*

How did Cc1ccc(C(=O)ONc2ccc(N=O)cc2)cc1 do in these assays?
Mdm2 MdmX PPI: 8; MPTP block: 4; Beta cell apopt: -15; Gli-Sufu block: 65*; GRIN3A LBD mod: 1; Gli-Sufu confirm: 7; Gli cytotox: 4; Wnt3a counter: -8

What do the screens show for `CN(C)CCCN(C(=O)c1ccc(S(=O)(=O)N2CCc3ccccc32)cc1)c1nc2c(Cl)cccc2s1`?
Mdm2 MdmX PPI: 30; MPTP block: 5; CSC inhib: 50; Beta cell apopt: 0; Gli-Sufu block: 27; GRIN3A LBD mod: 2

What do the screens show for `CCOC(=O)C1(CCc2ccccc2)CCN(Cc2cccc3nccnc23)CC1`?
Mdm2 MdmX PPI: 10; MPTP block: 1; CSC inhib: -1; Beta cell apopt: 12; Gli-Sufu block: 55; GRIN3A LBD mod: 2; Gli-Sufu confirm: 30; Gli cytotox: 4; Wnt3a counter: -58

How did CC(=O)Nc1ccc(C(=O)OCC(=O)Nc2ccc(S(=O)(=O)N3CCOCC3)cc2)cc1 do in these assays?
Mdm2 MdmX PPI: -6; MPTP block: -2; Beta cell apopt: 1; Gli-Sufu block: 0; GRIN3A LBD mod: 0

How did Cc1ccn(CCSCC(=O)O)n1 do in these assays?
Mdm2 MdmX PPI: 2; MPTP block: 6; CSC inhib: -4; Gli-Sufu block: 53; GRIN3A LBD mod: -2; Gli-Sufu confirm: 13; Gli cytotox: 12; Wnt3a counter: -7
